# Screens (PubChem)
# Hits are enriched below; roughly 10% of the tested compounds scored in any of these assays.
# GPT2 inh – Primary qHTS assay for inhibitors of Glutamate pyruvate transaminase 2 (GPT2). Alanine aminotransferase 2 (Homo sapiens), Q8TD30. Recombinant GPT2, coupled pyruvate oxidase/HRP Amplex Red fluorescence. actives 0.25% (n = 100,000). AID 1671188, 2021. Potency, µM (titrated, usually from 57.7 µM), for the others: at the highest dose activity change, negative = inhibition, hits mostly inhibitors; note: % is set by controls: 0 for no effect and ±100 for the full control effect; nearly all actives have a fitted effect of over 60% in size
#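 Recombinant GPT2 (10ng/uL) with 250uM a-KG and 2mM L-alanine, 30 min at room temperature, in HEPES pH 7.5 buffer. Pyruvate detected by pyruvate oxidase/HRP/Amplex Red fluorescence after 30 min in the dark; AOA (50uM) as positive control.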
# HEK cytotox – Cytotoxic Profiling in HEK 293 Cell Line of Diverse Libraries Using Quantitative High-Throughput Screening. HEK 293 viability, ATP luminescence (CellTiter-Glo), 48-72 h. Potency, µM (doses to about 115 µM), without a hit: at the highest dose activity change, negative = cytotoxicity, usual class: inhibitors. actives 6.6% (n = 94,000). AID 1345083, 2018; note: % is set by controls: 0 for no effect and ±100 for the full control effect; nearly all actives have a fitted effect of over 60% in size
#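 Cells seeded first (HEK 293, 250 cells/well), then compound added by pintool. Incubation ran 48 or 72 hr at 37 degree Celsius. CellTiter-Glo was added and luminescence imaged after 10 min at room temperature.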
# FLuc inh-1 – Firefly luciferase inhibition profiling of diverse chemical library using quantitative high-throughput screening | actives 2.5% (n = 76,000) | AID 1347043, 2019 | Luciferin 4-monooxygenase (Photinus pyralis), P08659 | Potency, µM (doses to about 115 µM), most hits filed as inhibitors | purified P. pyralis luciferase, luminescence, biochemical; note: % is set by controls: 0 for no effect and ±100 for the full control effect; nearly all actives have a fitted effect of over 65% in size
# Target sequence (P08659 whole entry, looked up): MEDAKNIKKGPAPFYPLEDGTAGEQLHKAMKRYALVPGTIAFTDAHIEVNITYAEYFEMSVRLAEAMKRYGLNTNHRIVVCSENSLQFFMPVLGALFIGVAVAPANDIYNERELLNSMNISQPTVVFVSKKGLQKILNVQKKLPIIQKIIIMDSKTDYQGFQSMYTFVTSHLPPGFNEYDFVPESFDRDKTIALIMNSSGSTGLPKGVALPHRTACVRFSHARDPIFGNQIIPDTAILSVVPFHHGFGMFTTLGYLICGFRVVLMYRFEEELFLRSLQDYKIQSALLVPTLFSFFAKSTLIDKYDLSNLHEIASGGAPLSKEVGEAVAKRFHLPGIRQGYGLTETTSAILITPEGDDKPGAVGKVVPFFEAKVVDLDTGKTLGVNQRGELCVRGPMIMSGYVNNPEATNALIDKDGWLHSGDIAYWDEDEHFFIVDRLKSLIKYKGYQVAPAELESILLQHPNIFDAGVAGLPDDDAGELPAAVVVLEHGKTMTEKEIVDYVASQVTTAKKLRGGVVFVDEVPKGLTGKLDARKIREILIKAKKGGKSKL
#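 Purified P. pyralis luciferase (10nM final) in 50mM Tris acetate pH 7.5, 10mM Mg acetate, 0.01% Tween-20, 0.05% BSA with 10uM D-luciferin and 10uM ATP. Compounds titrated qHTS. Luminescence imaged on CCD.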
# NPR1 antag – Natriuretic polypeptide receptor (hNpr1) antagonism - Primary qHTS; HEK293 hNpr1 GloSensor cGMP, ANP-stimulated luminescence; Atrial natriuretic peptide receptor 1 (Homo sapiens), P16066; Potency, µM (top dose mostly 46.3 µM), without a hit: at the highest dose activity change, negative = inhibition, most hits filed as inhibitors; actives 1.6% (n = 76,000); AID 1347048, 2019; calls by dose curve; note: % is set by controls: 0 for no effect and ±100 for the full control effect; nearly all actives have a fitted effect of over 60% in size
#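 Compound pre-incubated 30 min at room temperature on GloSensor-loaded HEK293 cells stably carrying hNpr1 and the pGS-40F cGMP biosensor. Stimulation uses hNppA at 0.1 nM final; luminescence is taken at baseline and 20 min post-agonist.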
# NIH3T3 tox – Cytotoxic Profiling in NIH 3T3 Cell Line of Diverse Libraries Using Quantitative High-Throughput Screening; NIH 3T3 viability, CellTiter-Glo ATP luminescence, 48-72 h; Potency, µM (titrated, usually from 96.7 µM), for the others: at the top dose activity change, negative = cytotoxicity, actives largely listed as inhibitors; actives 4.3% (n = 94,000); note: % is set by controls: 0 for no effect and ±100 for the full control effect; nearly all actives have a fitted effect of over 55% in size
#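 Cells were seeded at 400 per well, treated with pin-transferred compound, and kept 48 or 72 hr at 37 °C before CellTiter-Glo addition and luminescence imaging of cellular ATP.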
# FLuc SDR -ATP – Firefly luciferase (FLuc-C-HiBiT) SDR gain of signal screen - without ATP | shares compounds with FLuc inh-1 | Purified FLuc-C-HiBiT, Nano-Glo HiBiT luminescence, no ATP | Potency, µM (doses to about 32.7 µM), without a hit: at the top dose activation (signal gain), hits mostly activators | actives 7.8% (n = 1,300) | AID 1963318, 2024; note: nearly all actives have a fitted effect of over 55% in size
# FLuc SDR ATP – Firefly luciferase (FLuc-C-HiBiT) SDR gain of signal screen - plus ATP | purified FLuc-C-HiBiT + ATP, HiBiT complementation luminescence | AID 1963319, 2024 | Potency, µM (titrated, usually from 32.7 µM), inactives show at the top dose activation (gain of signal), most hits filed as activators | shares compounds with FLuc inh-1 | actives 8.7% (n = 1,300);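 note: signal reports ligand binding via conformational change of the enzyme rather than luciferase catalysis; % of control where 0% means no effect; nearly all actives have a fitted effect of over 55% in size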
# FLuc inh-2 – Firefly luciferase (FLuc-C-HiBiT) enzymatic inhibition screen - Functional assay; purified FLuc-C-HiBiT enzyme, luciferin luminescence; shares compounds with FLuc inh-1; Potency, µM (highest dose often 32.7 µM), for inactives: top-dose activity change, negative = inhibition, actives largely listed as inhibitors; AID 1963320, 2024; actives 42% (n = 1,300); note: % is set by controls: 0 for no effect and ±100 for the full control effect; nearly all actives have a fitted effect of over 70% in size
# Numbers without * were called inactive; i = inactive; ? = inconclusive; · = no result shown; [ ] = another dose, or the depositor's remark. Unless noted, calls come from the whole dose curve; as a rule, active = well fitted curve in the direction sought with a large enough effect; inconclusive = small, poorly fitted or top-dose-only effect, or another doubt; inactive = no such curve, though single readings can be large; an effect the other way counts as inactive or inconclusive. Potency is the fitted concentration of half-maximal effect.
SMILES,GPT2 inh,HEK cytotox,FLuc inh-1,NPR1 antag,NIH3T3 tox,FLuc SDR -ATP,FLuc SDR ATP,FLuc inh-2
COc1ccccc1NC(=O)c1cnc(-c2ccc(F)cc2)nc1-c1ccncc1,-7.0%,0.8%,i,-14.0%,i,·,·,·
CC(C)c1cnc(-c2cccnc2)[nH]1,i,1.5%[230 µM],·,·,-22.6%[174 µM],·,·,·
O=C(NCCc1cccs1)C1CCN(C(=O)c2ncn3c2COC(c2ccccc2)C3)CC1 (stereo not given),2.0%,-9.2%,7.08µM*,-7.4%,-5.8%,13.1%,?,4.42µM*
CSc1ccc(/C=C/c2nc3ccccc3n2S(=O)(=O)c2ccc(F)c(C)c2)cc1,·,·,·,·,·,4.95µM*,?,0.7µM*
COc1ccc(-c2cc3nc4c(c(=O)n3[nH]2)CN(C(=O)NCc2ccco2)CC4)cc1,i,?,7.08µM*,-2.0%,?,?,14.2%,11.1µM*
O=C1CC2(CCN(C(=O)c3ccccc3)CC2)Oc2ccccc21,-4.0%[88.5 µM],?,i,2.5%[70.6 µM],?,·,·,·
O=C(Nc1ccc2c(c1)OCCO2)N1CCC2(CC1)CC(N1CCCC1)CCO2 (stereo not given),1.2%,12.0%,6.31µM*,-8.2%,i,28.6%,?,?
COCC(=O)N1CC(C(=O)NC(C)c2ccccc2)CC(c2ccc(OC)c(OC)c2)C1 (stereo not given),i,i,i,-2.6%,i,·,·,·
Oc1ccc(Cl)cc1CN1CCOc2c(O)cc(-c3nc4ccccc4s3)cc2C1,·,·,·,·,·,14.9%,9.6%,-3.0%
O=C1NC2(CCN(CC3CCCC3)CC2)Oc2ccccc21,2.2%[88.5 µM],?,i,?,-21.9%[138 µM],·,·,·
C=CCNC(=O)c1cccc2c(C)nnn12,?,-15.5%[230 µM],14.1µM*,-15.2%[70.6 µM],-12.9%[174 µM],10.8%[65.7 µM],14.1%[65.7 µM],-13.2%[65.7 µM]
O=C(O)c1cccc(-c2noc(-c3ccccc3F)n2)c1,-4.6%,·,·,·,·,11.1µM*,0.005µM*,0.0062µM*
Cc1ccc(F)cc1-c1ccc(COc2ccc3c(cnn3CCC(=O)O)c2)cc1,-4.2%[88.5 µM],?,22.4µM*,-13.6%[70.6 µM],?,18.8%[49.3 µM],11.8%[49.3 µM],?
CCSc1ccccc1C(=O)Nc1ccc(-c2nc3ccccc3s2)c(O)c1,·,·,·,·,·,14.2%,9.5%,-3.4%
Clc1ccc(-c2nc(-c3ccccn3)no2)cc1Cl,·,·,·,·,·,?,?,5.56µM*
CC(=O)C1=C(C)N(c2cccc(C(F)(F)F)c2)C(=O)N[C@H]1c1ccc(C#N)nc1,1.2%[17.1 µM],·,·,·,·,·,·,·
O=C(c1cccc(Cl)c1)N1CCC(n2cc(-c3nc(-c4ccccc4)no3)nn2)CC1,1.7%,?,i,?,?,·,·,·
CCCNC(=O)c1cccc2c1CCN2C(=O)Nc1cccc(C)c1,-4.7%,?,5.01µM*,-23.0%,4.9%,?,3.51µM*,2.48µM*
CCOc1ccccc1OCCN[C@H](C)Cc1ccc(OC)c(S(N)(=O)=O)c1,0.6%,·,·,·,·,·,·,·
O=C(Nc1cccc(-c2nnc3n2CCCC3)c1)c1ccc(Cl)cc1,i,?,?,-19.6%,?,·,·,·
COCc1cccc(-c2n[nH]c3c2CC(=O)N(CC2CC2)C3)c1,-16.2%[88.5 µM],-9.7%[172 µM],i,4.5%[70.6 µM],?,·,·,·
O=C(O)c1ccccc1-c1noc(-c2ccccc2F)n1,·,·,·,·,·,27.5%,?,?
O=C(O)C1CNCCN(C(=O)c2nc3ccc(F)cc3[nH]2)C1 (stereo not given),-5.3%,i,i,3.9%,0.3%,·,·,·
O=C(NCc1ccc(F)cc1)C1CCCN(Cc2cccc(-c3ccsc3)c2)C1 (stereo not given),i,?,·,·,?,·,·,·
Cc1ccc(C(=O)Nc2cccc(-c3ccc(N4CCN(C)CC4)nn3)c2)cc1C,i,?,6.31µM*,-22.4%,25.1µM*,?,?,3.94µM*
SMILES,GPT2 inh,HEK cytotox,FLuc inh-1,NPR1 antag,NIH3T3 tox,FLuc SDR -ATP,FLuc SDR ATP,FLuc inh-2
Cc1ccc(-n2ncc3c(N(C)Cc4ccccc4)ncnc32)cc1,·,·,·,·,·,?,?,1.57µM*
O=C(/C=C/C=C/c1ccc2c(c1)OCO2)N1CCCCC1,i,·,·,·,·,·,·,·
Cc1ccc(NC(=O)N2CCc3c(C(=O)NCCc4ccccn4)cccc32)cc1,?,?,5.62µM*,-20.3%,?,?,11.1µM*,4.42µM*
CNC(=O)c1cc(C2CC2)nc2c1c(C1CCN(C(=O)c3ccc(Cl)nc3)C1)nn2C (stereo not given),·,-9.6%,·,·,i,·,·,·
CCCC1(CO)CCCN(C(=O)C2CCC(CO)CC2)C1 (stereo not given),i,-9.4%,i,1.2%,-6.3%,·,·,·
CN(Cc1cnn(C)c1)C(=O)c1csc2nc(-c3ccc(C(F)(F)F)cc3)cn12,i,?,4.47µM*,?,?,?,?,4.42µM*
CCc1ccccc1NC(=O)C1c2ccccc2C(=O)N(CCOC)C12CCCCC2 (stereo not given),i,-36.9%,i,-11.2%,-7.9%,·,·,·
CCOc1cccc2cc(-c3nc(-c4ccccc4C)no3)c(=O)oc12,·,·,·,·,·,?,?,?
COc1ccccc1-c1cccc(C(=O)O)c1,-9.7%[88.5 µM],-14.0%[172 µM],·,·,i,·,·,·
O=C(O)c1cccc(-c2noc(-c3ccc(F)cc3)n2)c1,·,·,·,·,·,4.95µM*,0.0056µM*,0.0044µM*
C[S+](=O)([O-])Nc1cccc(-c2nc(N3CCOCC3)cc3c2CN(CC2CC2)C3=O)c1,2.8%,-22.2%,i,-2.3%,?,·,·,·
